Data published in ChEMBL document CHEMBL3988442, “University of Dundee, Small-Polar-MMV Screening Library” (2021).

target: T1, Aspartate--tRNA(Asp/Asn) ligase (Mycobacterium tuberculosis (strain ATCC 25618 / H37Rv)) (UniProt P9WFW3); assay: Assay for Asp RNA synthetase-1 from Mycobacterium tuberculosis; type: functional; parameters: scale not given: direction of the effect not stated beside the values; conditions: 30 µM; note: in the data most compounds retested in dose-response had high values
T1 sequence (whole entry): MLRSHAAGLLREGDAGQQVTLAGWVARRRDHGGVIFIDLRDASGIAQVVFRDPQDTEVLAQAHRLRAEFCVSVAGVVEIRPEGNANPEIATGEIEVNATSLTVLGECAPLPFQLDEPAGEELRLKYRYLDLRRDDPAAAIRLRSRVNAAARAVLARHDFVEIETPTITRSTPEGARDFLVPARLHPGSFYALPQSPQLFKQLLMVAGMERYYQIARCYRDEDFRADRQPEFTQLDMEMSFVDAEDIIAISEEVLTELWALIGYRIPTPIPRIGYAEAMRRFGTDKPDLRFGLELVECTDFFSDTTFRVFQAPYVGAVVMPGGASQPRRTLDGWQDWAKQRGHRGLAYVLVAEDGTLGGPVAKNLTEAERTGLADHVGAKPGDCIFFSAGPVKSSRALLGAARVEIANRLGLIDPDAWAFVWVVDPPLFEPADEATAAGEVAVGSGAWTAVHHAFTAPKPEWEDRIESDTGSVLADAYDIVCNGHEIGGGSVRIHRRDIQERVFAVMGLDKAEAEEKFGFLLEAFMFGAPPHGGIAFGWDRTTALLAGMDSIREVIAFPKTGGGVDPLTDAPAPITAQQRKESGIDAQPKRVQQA

Row | Structure (SMILES) | Percent Effect [%]
1 | COc1ccc(CN2CCCCC2CNC(=O)OC(C)(C)C)cc1F (stereo not given) | -1.76
2 | Cc1cncc(C2CCCN(Cc3cccn3C)C2)n1 (stereo not given) | 0.162
3 | CCC(OC)C(=O)N1CCc2nc(NC)nc(C(=O)N3CCCC3)c2C1 (stereo not given) | 1.34
4 | CCc1noc(CNc2ccc(C(=O)N3CCCC(C)C3)cc2C)n1 (stereo not given) | -1.27
5 | Cc1nc(-c2ccsc2)ccc1C(=O)O | -0.501
6 | CCn1c(C(=O)N2CCN(C(=O)NC(C)C)CC2)cc2ccccc21 | 2.76
7 | O=C(c1ccnnc1)N1C[C@@H](OCC2CCCC2)[C@H]2OCCC[C@H]21 | 7.95
8 | Cc1cc(C(C)NC(=O)N2CCC(n3cncn3)CC2)c(C)s1 (stereo not given) | 0.6
9 | Cc1nn2c(N3CCC(O)C3)cc(-c3ccccc3)nc2c1C (stereo not given) | -2.73
10 | CCOc1cccc2c1OCC(C(=O)NS(=O)(=O)c1ccc(C)s1)=C2 | 4.55
11 | CNS(=O)(=O)c1cccc(CNc2nccc(C(F)(F)F)n2)c1 | 3.75
12 | COc1ccc(CCNC(=O)C2CCC(Cn3cnnn3)CC2)cc1 (stereo not given) | -2.03
13 | Cc1nccnc1N1CCC2(CCCN(C3CCOCC3)C2=O)C1 (stereo not given) | -1.21
14 | CC(C)c1nnc2n1CCN(C(=O)c1ccnc(N(C)C)c1)C2 | -5.48
15 | COCC1CN(C(=O)C2=CCCCC2)Cc2cnn(CC3CC3)c21 (stereo not given) | 0.918
16 | COc1c(C2CCCN2C(=O)c2cncnc2C)c(C)nn1C (stereo not given) | 4.44
17 | c1cncc(N2CCOCC3(CCCN(c4nncs4)C3)C2)c1 (stereo not given) | 2.36
18 | COCC(NC(=O)c1cnn(C)c1)c1cccc(C(F)(F)F)c1 (stereo not given) | -1.9
19 | CCn1cnnc1CNC(=O)NCC(c1cccs1)N1CCCC1 (stereo not given) | -1.91
20 | c1sc(C2CCCC2)nc1CN1CCn2c(nnc2C2CC2)C1 | 3.23

Row | Structure (SMILES) | Percent Effect [%]
21 | COCc1nc2cc(NCc3ccncc3)ccc2o1 | 57.1
22 | O=C(c1ccno1)N1CCC2(CC1)C(=O)N(CC1CC1)c1ccccc12 | -0.569
23 | Cc1cc(C)n(C2CN(CC(O)c3ccc(F)cc3)C2)n1 (stereo not given) | 2.19
24 | Cn1ccc(CN2CCC(OCCc3ccccc3)CC2)cc1=O | 2.67
25 | Cc1nn(C)c(C)c1C1CCCN1CCCc1nc2ccccc2o1 (stereo not given) | 3.71
26 | COCCOc1ncccc1C(=O)Nc1ccc(-n2cncn2)c(F)c1 | -3.21
27 | COCCC(=O)N1CCc2cc(Cl)cc(Cl)c2C1 | 1.46
28 | CC(C)c1nccn1-c1cccc(C2CCCN(C3CCCC3)C2)n1 (stereo not given) | 3.46
29 | COC(=O)c1ccc(S(=O)(=O)NCc2cccnc2N(C)C)cc1 | -3.4
30 | COCCCN1CCCN(C(C)C(=O)Nc2cccc(I)c2)CC1 (stereo not given) | 0.0704
31 | COc1ccc(-c2noc(CNC(C)Cn3cccn3)n2)c(OC)c1 (stereo not given) | -1.71
32 | CC(C)CCN1CCNC(=O)C1CC(=O)N1CCc2sccc2C1 (stereo not given) | -3.89
33 | CNc1cncc(C2CCCN2Cc2ccccn2)n1 (stereo not given) | -3.38
34 | c1ccc(Cc2noc(CNC3CCc4ncnn4C3)n2)cc1 (stereo not given) | -0.932
35 | CC(C)c1nc(C2CCCN2CCCc2nc3ccccc3o2)no1 (stereo not given) | -3.53
36 | Cc1cc(CN(C)C(=O)NCc2cccc(N3CCCC3=O)c2)no1 | -2.4
37 | COc1cc(C)nc(N2CCN(C(=O)c3ccc(Cl)o3)CC2)n1 | 0.508
38 | CCC1=N[C@@]2(CC[C@@H]3CN(CC4CC4)C[C@@H]32)C(=O)N1C | -1.79
39 | Cc1cc(=O)n(CC(=O)Nc2ccc(C(N)=O)cc2)nc1C | -0.0781
40 | CC(=O)N1CCCn2nc(CNS(=O)(=O)c3cc(C)cs3)cc2C1 | 1.67

target: Shiga toxin 2 (Escherichia coli O157:H7) (UniProt P09385+P09386); assay: E. coli 0.157:H7 Shiga Toxin SOP - stx2 screening assay; type: functional; parameters: scale not given: direction of the effect not stated beside the values; conditions: 30 µM

Row | Structure (SMILES) | Percent Effect [%]
41 | COc1ccc(CN2CCCCC2CNC(=O)OC(C)(C)C)cc1F (stereo not given) | 6.58
42 | Cc1cncc(C2CCCN(Cc3cccn3C)C2)n1 (stereo not given) | 10.2
43 | CCC(OC)C(=O)N1CCc2nc(NC)nc(C(=O)N3CCCC3)c2C1 (stereo not given) | -1.38
44 | CCc1noc(CNc2ccc(C(=O)N3CCCC(C)C3)cc2C)n1 (stereo not given) | 19.1
45 | Cc1nc(-c2ccsc2)ccc1C(=O)O | -2.78
46 | CCn1c(C(=O)N2CCN(C(=O)NC(C)C)CC2)cc2ccccc21 | 18.3
47 | O=C(c1ccnnc1)N1C[C@@H](OCC2CCCC2)[C@H]2OCCC[C@H]21 | -3.97
48 | Cc1cc(C(C)NC(=O)N2CCC(n3cncn3)CC2)c(C)s1 (stereo not given) | 6.48
49 | Cc1nn2c(N3CCC(O)C3)cc(-c3ccccc3)nc2c1C (stereo not given) | -33.6
50 | CCOc1cccc2c1OCC(C(=O)NS(=O)(=O)c1ccc(C)s1)=C2 | 2.64
51 | CNS(=O)(=O)c1cccc(CNc2nccc(C(F)(F)F)n2)c1 | 4.67
52 | COc1ccc(CCNC(=O)C2CCC(Cn3cnnn3)CC2)cc1 (stereo not given) | -4.05
53 | Cc1nccnc1N1CCC2(CCCN(C3CCOCC3)C2=O)C1 (stereo not given) | -27.2
54 | CC(C)c1nnc2n1CCN(C(=O)c1ccnc(N(C)C)c1)C2 | -7.07
55 | COCC1CN(C(=O)C2=CCCCC2)Cc2cnn(CC3CC3)c21 (stereo not given) | -7.05
56 | COc1c(C2CCCN2C(=O)c2cncnc2C)c(C)nn1C (stereo not given) | -11.2
57 | c1cncc(N2CCOCC3(CCCN(c4nncs4)C3)C2)c1 (stereo not given) | -5.55
58 | COCC(NC(=O)c1cnn(C)c1)c1cccc(C(F)(F)F)c1 (stereo not given) | -12.8
59 | CCn1cnnc1CNC(=O)NCC(c1cccs1)N1CCCC1 (stereo not given) | -4.89
60 | c1sc(C2CCCC2)nc1CN1CCn2c(nnc2C2CC2)C1 | 27.9

Row | Structure (SMILES) | Percent Effect [%]
61 | COCc1nc2cc(NCc3ccncc3)ccc2o1 | -55.9
62 | O=C(c1ccno1)N1CCC2(CC1)C(=O)N(CC1CC1)c1ccccc12 | -1.25
63 | Cc1cc(C)n(C2CN(CC(O)c3ccc(F)cc3)C2)n1 (stereo not given) | 6.15
64 | Cn1ccc(CN2CCC(OCCc3ccccc3)CC2)cc1=O | 8.32
65 | Cc1nn(C)c(C)c1C1CCCN1CCCc1nc2ccccc2o1 (stereo not given) | 7.57
66 | COCCOc1ncccc1C(=O)Nc1ccc(-n2cncn2)c(F)c1 | 30.5
67 | COCCC(=O)N1CCc2cc(Cl)cc(Cl)c2C1 | -18.1
68 | CC(C)c1nccn1-c1cccc(C2CCCN(C3CCCC3)C2)n1 (stereo not given) | 3.04
69 | COC(=O)c1ccc(S(=O)(=O)NCc2cccnc2N(C)C)cc1 | 12
70 | COCCCN1CCCN(C(C)C(=O)Nc2cccc(I)c2)CC1 (stereo not given) | -31.1
71 | COc1ccc(-c2noc(CNC(C)Cn3cccn3)n2)c(OC)c1 (stereo not given) | -8.56
72 | CC(C)CCN1CCNC(=O)C1CC(=O)N1CCc2sccc2C1 (stereo not given) | -7.76
73 | CNc1cncc(C2CCCN2Cc2ccccn2)n1 (stereo not given) | -10.2
74 | c1ccc(Cc2noc(CNC3CCc4ncnn4C3)n2)cc1 (stereo not given) | 2.15
75 | CC(C)c1nc(C2CCCN2CCCc2nc3ccccc3o2)no1 (stereo not given) | 17.3
76 | Cc1cc(CN(C)C(=O)NCc2cccc(N3CCCC3=O)c2)no1 | -15
77 | COc1cc(C)nc(N2CCN(C(=O)c3ccc(Cl)o3)CC2)n1 | 20
78 | CCC1=N[C@@]2(CC[C@@H]3CN(CC4CC4)C[C@@H]32)C(=O)N1C | 6.84
79 | Cc1cc(=O)n(CC(=O)Nc2ccc(C(N)=O)cc2)nc1C | -33
80 | CC(=O)N1CCCn2nc(CNS(=O)(=O)c3cc(C)cs3)cc2C1 | 5.82
